KB-3-1 cytotox – KB-3-1 parental cell cytotoxicity; KB-3-1 viability, CellTiter-Glo ATP luminescence, 72 h; Potency, µM (series often up to 46.1 µM), hits mostly cytotoxic; 400,000 compounds, 1.4% hits; further: potency means the concentration at half of the fitted maximal effect; on the % scale 0 is the no-effect control and ±100 the full control effect; nearly all actives have a fitted effect of over 60% in size
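Here the drug-naive KB-3-1 line serves as comparator for MDR sub-line selectivity; cells received compound titrations, 72 h at 37 °C, then CellTiter-Glo readout.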
MCF10A rerep – DNA re-replication induction in MCF 10a cells. 350,000 compounds, 2.9% hits. MCF 10A DNA re-replication, Hoechst nuclear intensity, 48 h. AID 624296. Potency, µM (highest dose often 46.1 µM), inactives show top-dose activity, positive = re-replication, actives largely listed as activators; further: potency means the concentration at half of the fitted maximal effect; % of control where 0% means no effect; nearly all actives have a fitted effect of over 50% in size
D3 ag – D3 dopamine receptor (human) agonism. P35462. D3R DiscoveRx beta-arrestin cells, luminescence, 90 min. max activation, %. 410,000 compounds, 0.58% hits. AID 652048; in the data active means max activation above about 30%; further: 0% is about no effect
Target sequence (P35462 whole entry, looked up): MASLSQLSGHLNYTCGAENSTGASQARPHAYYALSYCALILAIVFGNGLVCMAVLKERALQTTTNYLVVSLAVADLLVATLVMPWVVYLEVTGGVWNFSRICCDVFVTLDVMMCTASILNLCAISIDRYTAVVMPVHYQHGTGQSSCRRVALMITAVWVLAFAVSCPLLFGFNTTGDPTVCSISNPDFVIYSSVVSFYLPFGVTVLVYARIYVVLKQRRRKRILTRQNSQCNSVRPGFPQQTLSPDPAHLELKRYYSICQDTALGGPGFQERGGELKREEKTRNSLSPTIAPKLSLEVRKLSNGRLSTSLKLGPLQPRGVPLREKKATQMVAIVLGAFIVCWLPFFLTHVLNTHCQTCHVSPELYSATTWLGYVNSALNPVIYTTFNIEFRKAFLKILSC
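Agonist-mode cell screen: cells plated at 1500/well and incubated overnight at 37 °C, then exposed to library compounds for 90 min at 37 °C. Detection reagent was added for 30–60 min at room temperature, and luminescence was read.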
SW480 rereplic – DNA re-replication induction in SW480 cells | SW480 DNA re-replication, Hoechst DNA content imaging, 48 h | Potency, µM (titrated, usually from 46.1 µM), for the others: top-dose re-replication activation, hits mostly activators | 340,000 compounds, 1.8% hits; further: potency means the concentration at half of the fitted maximal effect; % of control where 0% means no effect; nearly all actives have a fitted effect of over 55% in size
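Hoechst fluorescence of nuclei (405 nm excitation, 500-530 nm emission) measured by plate-scanning imager after 48 hr compound exposure at 37 C; re-replication scored as increased number of nuclei with elevated intensity.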
D3 antag – antagonists of human D3 dopamine receptor | 360,000 compounds, 2.5% hits | max response, negative = inhibition, % | D3R cells, DiscoveRx beta-arrestin luminescence, antagonist mode; active compounds read low | P35462; in the data active means max response below about -50%; inconclusive means no clear call, values can overlap the other calls; further: on the % scale 0 is the no-effect control and ±100 the full control effect
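Cells expressing the human receptor were seeded at 1500 cells/well, incubated overnight at 37 degrees C in 5% CO2, then exposed to library compounds with dopamine controls for 90 minutes at 37 degrees C before luminescent detection.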
KB-V1 MDR tox – KB-V1 MDR subline cytotoxicity; KB-V1 MDR cells viability, CellTiter-Glo, 72 h; Potency, µM (highest dose often 46.1 µM), most hits filed as cytotoxic; 400,000 compounds, 3.4% hits; AID 1347076; further: potency means the concentration at half of the fitted maximal effect; on the % scale 0 is the no-effect control and ±100 the full control effect; nearly all actives have a fitted effect of over 60% in size
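Luminescent ATP read-out (CellTiter-Glo, 10 min) measures survival of drug-selected KB-V1 MDR cells after 72 h, 37 degrees C compound exposure. Medium: phenol-red-free DMEM, 10% FBS. Values from fitted concentration-response curves.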
An asterisk follows results filed as active; i = inactive; ? = inconclusive; · = not tested or not shown; [ ] = dose if it differs, or a comment. Compounds with a hit are over-represented: about 8.9% of the library has one in this group of screens. Unless noted, the call rests on the fitted dose curve; in most records, active means well fitted curve in the direction sought with a large enough effect; inconclusive means small, poorly fitted or top-dose-only effect, or another doubt; inactive means no such curve, though single readings can be large; an effect the other way counts as inactive or inconclusive.

SMILES	KB-3-1 cytotox	MCF10A rerep	D3 ag	SW480 rereplic	D3 antag	KB-V1 MDR tox
CCC1=Nc2cc(C(=O)NC3CCC(C)CC3)ccc2Sc2ccc(C)cc21 (centres undefined)	4.61µM*	·	-14.1	·	·	4.11µM*
CSc1ccccc1C(=O)NCC(c1ccco1)N1CCCCC1 (centres undefined)	i	27.9%	-8.8	3.9%	6.5	?
CC(C)NC(=O)c1ccc2c3n(nc2c1)-c1ccc(Cl)cc1CO3	i	?	30.9*	6.3%	5.4	i
CC(C)(C)NC(=O)C(c1cccs1)N(C(=O)C(=O)NC1CCCC1)c1ccccc1F (centres undefined)	i	11.2%	-14.8	68.4%	-64.8*	i
CCOC(=O)C1CCCN(C(=O)c2cccc(S(=O)(=O)N(C)c3c(C)n(C)n(-c4ccccc4)c3=O)c2)C1 (centres undefined)	?	-34.9%	-0.9	?	-6.7	i
CC(=O)c1ccc(NC(=O)Cn2cc(S(=O)(=O)Cc3ccccc3Cl)c3ccccc32)cc1	i	·	-13.7	·	·	i
Cc1ccc(C)c(OCC(=O)Nc2ccc(S(=O)(=O)Nc3onc(C)c3C)cc2)c1C	i	·	-7.3	·	·	i
COc1ccc(N=c2ssnc2Cl)cc1	i	4.7%[9.22 µM]	-6.0	0.8%	-55.2*	i
CC(C)c1cc(C(=O)Nc2sc3c(c2C#N)CCC3)no1	?	14.6µM*	1.0	?	-18.0	?
CCc1cccc(CC)c1NC(=O)CSc1nc2ccc(N3C(=O)C4C5C=CC(C5)C4C3=O)cc2s1 (centres undefined)	?	?	-2.7	17.0%	1.6	2.59µM*
O=C(CC1NCCc2ccccc21)Nc1ccccc1 (centres undefined)	i	-3.3%	-10.0	-3.8%	-74.2*	i
O=C(NC1CC(=O)N(c2ccccc2)C1)c1ccc(S(=O)(=O)N2CCCC2)cc1 (centres undefined)	·	·	-7.2	·	·	·
CCCCCCCCCc1nc2sc3c(c2c(=O)n1NC(=O)c1ccccc1[N+](=O)[O-])CC(C)(C)OC3	i	2.91µM*	19.7	-0.3%	5.2	?
COc1ccc(CCN2CCC(CNC(=O)c3cnn(-c4ccccc4)c3C3CCN(C(=O)OC(C)(C)C)CC3)CC2)cc1	16.4µM*	·	-20.8	·	·	?
CCOC(=O)C1CCN(C(=O)c2ccc(Cl)c(S(=O)(=O)N3CCOCC3)c2)CC1	i	13µM*	-8.3	?	14.7	i
N#Cc1cc2cc3c(cc2nc1N1CCCCC1)OCCO3	i	?	-4.0	?	?	i
O=C(CN1CCCCC1)N1CCCc2ccccc21	i	-2.6%	-38.5	-6.2%	-82.3*	i
Cc1ccc([C@H]2N[C@]3(CCCN(Cc4ccco4)C3=O)[C@H]3C(=O)N(Cc4ccccc4)C(=O)[C@@H]23)cc1	i	·	-3.2	·	-6.9	i
CCNC(=O)Cc1ccc(NC(=O)N2CCCCc3ccccc32)cc1	i	·	4.4	·	·	i
Cc1nc2c(sc3nc4c(cc32)COC(C)(C)C4)c(=O)n1CC(=O)NCc1ccco1	5.17µM*	?	7.7	?	-14.2	?
COc1ccccc1NC(=O)C(=O)NCC(c1ccc2c(c1)OCO2)N1CCOCC1 (centres undefined)	i	·	4.2	·	·	i
O=C(c1ccc(Cl)c(S(=O)(=O)N2CCCC2)c1)N1CCN(c2ccccc2)CC1	i	-27.4%	-0.6	-2.8%	12.2	?
S=c1[nH]c2ccccc2n1CCOc1ccccc1	i	-2.1%	0.2	?	4.3	i
Cc1ccc(-n2nc3ccc(N)cc3n2)cc1Cl	i	?	-6.3	26.0%	9.4	i
CCCn1c(NCc2cccc(OC)c2O)nc2ccccc21	i	-0.6%	-3.8	2.0%	3.3	8.2µM*
SMILES	KB-3-1 cytotox	MCF10A rerep	D3 ag	SW480 rereplic	D3 antag	KB-V1 MDR tox
CC1=C(C#N)C(c2ccc(O)cc2)C2=C(CCCC2=O)N1 (centres undefined)	i	-0.2%	-1.5	-5.3%	-2.1	i
Cc1ccc(SCc2nc(-c3ccc(C(=O)NCc4ccc(Cl)cc4)cc3)oc2C)cc1	i	·	7.4	·	·	i
CCOC(=O)CCCc1ccc(/C(C)=N/NC(N)=S)cc1	?	20.1%	-24.2	-1.1%	-28.1	8.2µM*
C/C=C(/C)C(=O)O[C@@H]1c2c(ccc3ccc(=O)oc23)O[C@@H]1C(C)(C)OC(=O)/C(C)=C\C	?	?	11.1	10.5%[9.22 µM]	65.9	6.51µM*
c1cnc2cc3c(cc2n1)[C@@H]1CNC[C@H]3C1	·	·	4.0	·	·	·
Cc1cccc(OCC(O)CN2CCN(c3ccccn3)CC2)c1C (centres undefined)	i	5.3%	68.5*	?	-20.8	i
O=c1c(N2CCc3ccccc3C2)csc2ccc(Br)cc12	i	·	-9.9	·	·	i
Cc1cc(C)nc(-n2nc(C)cc2NC(=O)c2cccc(S(=O)(=O)N(C)C)c2)n1	i	-6.6%	-10.9	-0.3%	-13.1	i
Cc1ccc(-n2c3c(cc(-c4nc(-c5ccc(Cl)cc5)cs4)c2=O)C(=O)CC(C)(C)C3)cc1	i	·	0.5	·	·	i
COc1ccc(NC(=O)C2CCCN2C(=O)OCc2ccccc2)cc1 (centres undefined)	i	2.5%	1.2	-5.9%	-4.8	i
CCOC(=O)CC1COc2ccccc2N1C(=O)c1ccc(C)cc1 (centres undefined)	i	3.8%	-4.4	-12.0%	-14.3	18.4µM*
O=C(c1ccc(Cl)cc1)n1nc(-c2ccco2)nc1NCc1cccs1	i	·	-2.4	·	·	i
COc1ccccc1OCCCCCc1c(C)n[nH]c1C	?	2.0%	23.1	-0.1%	12.0	4.61µM*
O=C(Nc1ccccc1C(=O)Nc1nnc(C(F)(F)F)s1)c1ccccc1Cl	20.6µM*	?	11.6	?	3.4	?
Cc1nn(CC(=O)NC2CCCCC2)c(=O)c2cc3cc(F)ccc3n12	i	·	1.8	·	·	?
CCCN1CCN(CC2=C(C(=O)OCC)C(c3cccc(OC)c3OC)NC(=O)N2)CC1 (centres undefined)	i	·	3.0	·	·	i
CCn1cc(C(=O)NC(C)c2ccccc2)c(=O)c2cc(S(=O)(=O)N3CCc4ccccc4C3)ccc21 (centres undefined)	i	·	-11.6	·	·	i
CCCc1cc(C(=O)NNC(=S)NCC2CCCO2)cs1 (centres undefined)	i	11.9%	-13.2	-5.4%	6.8	i
Cc1cc2c(cc1C)C(c1cccc(F)c1)CC(=O)N2 (centres undefined)	?	15.0%	2.6	?	19.6	?
O=C(CCCN1CCOC(c2ccccc2)C1)c1ccc(F)cc1 (centres undefined)	i	2.1%	-26.5	0.1%	-85.8*	i
COCCCNC(=O)CSc1nc2c(sc3ccccc32)c(=O)n1CCc1ccc(OC)c(OC)c1	i	·	9.1	·	·	i

Assay outcomes as filed in PubChem.
